Measured values published in PubChem BioAssay AID463173 (ICCB-Longwood Screening Facility, Harvard Medical School, 2010).
Out of some 52,000 compounds screened, about 1,700 (3.3%) were called active. Cut-off read from the data, not from the text of the source: active = survival mostly below about 52% (no sharp cut-off); inactive = mostly above about 56%. The full list was thinned out, with actives kept by preference.

test system: Wild type; test: growth inhibition of S. aureus wild type versus tarO mutant, primary screen, teichoic acid synthesis inhibitors, RN4220, OD600 (AID 463173); conditions: S. aureus RN4220 wild type/DeltatarO growth, OD600, 18 h, active compounds read low, screened at 18.75 µg/mL (by protocol)

SMILES | survival
COc1cccc(CSc2nnc(-c3ccc(F)cc3)o2)c1 | 113% (inactive)
CCOc1ccc(C(=O)NCCSc2c(C)[nH]c3ccccc23)cc1OCC | 86% (inactive)
O=C(CSC1=Nc2ccccc2N=C(c2ccc(F)cc2)C1)Nc1ccc(Cl)cc1 | 92% (inactive)
Fc1ccc(Nc2ncnc3onc(-c4ccc(Cl)cc4)c23)cc1Cl | 71% (inactive)
CCN(CC)C(=O)CSc1nc2ccccc2c(=O)n1CC | 107% (inactive)
Cc1cc(OC(=O)c2cc(-c3ccc4c(c3)OCCO4)on2)ccc1Cl | -6% (active)
O=S(=O)(Nc1ccc(-c2ccc(N3CCCC3)nn2)cc1)c1ccc(C(F)(F)F)cc1 | 64% (inactive)
COc1ccccc1CNC(=O)CN1C(=O)CSc2ccc(S(=O)(=O)N3CCCCC3)cc21 | 83% (inactive)
CCc1ccc(S(=O)(=O)NCCc2csc3nc(-c4ccccc4)nn23)s1 | 129% (inactive)
Cc1ccc(-c2onc(C)c2C)cc1S(=O)(=O)NCc1ccco1 | 112% (inactive)
COc1cc(OC)c(NS(=O)(=O)c2c(C(=O)N3CCCCCC3)c(C)n(C)c2C)cc1Cl | 54% (inactive)
COCC(=O)Oc1c(Sc2ccc(C)cc2)c(C)nn1C(C)(C)C | 69% (inactive)
Cc1ccc(C(=O)N2CCN(c3ccccc3)CC2)cc1NC(=O)c1nsc2ccccc12 | 73% (inactive)
Cc1ccc(CCNC(=O)CCSCc2ccccc2Cl)cc1 | -3% (active)
COc1ccc(S(=O)(=O)NCCc2csc3nc(-c4ccccc4)nn23)cc1OC | 71% (inactive)
O=C(NCc1cccc(F)c1)c1ccc(NC(=O)c2nsc3ccccc23)cc1 | -4% (active)
COc1ccc(Cn2c(SCc3ccc(C(=O)NCc4ccccc4F)cc3)nc3cccnc32)cc1 | 67% (inactive)
Cc1ccc2nc(NC(=O)CSc3nccn3Cc3ccc(F)cc3)sc2c1 | 80% (inactive)
COc1ccc(CNC(=O)c2ccc(CS(=O)Cc3ccccc3Cl)o2)cc1 (centres undefined) | 95% (inactive)
Cc1[nH]n2c(=O)cc(-c3ccc(Cl)cc3)nc2c1-c1ccccc1 | -17% (active)
COc1ccc(C)cc1NC(c1nnc(-c2ccccc2)o1)c1ccc(F)cc1Cl (centres undefined) | 3% (active)
FC(F)(F)Sc1ccc2noc(-c3ccccc3)c2c1 | 115% (inactive)
Cc1ccc(-c2nc(C)c(CCNS(=O)(=O)c3ccccc3F)s2)cc1 | 67% (inactive)
NS(=O)(=O)c1ccc(CCNC(=O)c2ccc3nc(Cc4ccccc4)oc3c2)cc1 | 81% (inactive)

SMILES | survival
CSc1nnc(-c2cc3ccccc3cc2O)n1C | 111% (inactive)
CCCCCNC(=O)c1ccc2c(c1)ncn2-c1cccc(C)c1 | -3% (active)
CCOC(=O)C1CCN(S(=O)(=O)c2cc(-c3onc(C)c3C)ccc2C)CC1 | 81% (inactive)
O=C(COCc1cc(-c2ccc(F)cc2)on1)Nc1cccc(C(F)(F)F)c1 | 77% (inactive)
O=C(Nc1cccc(Cl)c1)C(Cc1ccccc1)n1cccc1 (centres undefined) | 8% (active)
COc1ccc(CCNC(c2ccc(F)cc2)c2nnc(-c3ccccc3Cl)o2)cc1OC (centres undefined) | 49% (inactive)
CC(=O)c1cccc(Nc2c3c(nc4nc(-c5cccs5)nn24)CCCC3)c1 | 76% (inactive)
COc1ccc(-c2nnc(SCC#N)o2)cc1 | 106% (inactive)
Cc1ccc(NCc2nc3ccccc3n2CCOc2ccccc2)cc1 | -20% (active)
COc1ccc(NC(=O)CCc2c(C)nc3c(-c4ccc(F)cc4)c(C)nn3c2C)c(OC)c1 | 78% (inactive)
CCc1ccc2nc(N(Cc3cccnc3)C(=O)c3cccs3)sc2c1 | 127% (inactive)
COc1ccc(Nc2nn(-c3ccc(OC(F)(F)F)cc3)nc2C(C)=O)cc1 | 95% (inactive)
CSc1cccc(Nc2cc(C(=O)NC3CCCCC3)c3ccccc3n2)c1 | 142% (inactive)
COC(=O)c1ccc(C2c3c(-c4ccc(Br)cc4)n[nH]c3C(=O)N2c2ccc(Cl)cc2)cc1 (centres undefined) | 75% (inactive)
Fc1ccc(CNc2nc(-c3ccccc3)cc(C(F)(F)F)n2)cc1 | -3% (active)
CCOC(=O)c1cc2occc2n1C(C)C(=O)OCC (centres undefined) | 95% (inactive)
Brc1cccc(-c2nn(-c3ccccc3)c3c2cnc2cc4c(cc23)OCO4)c1 | 86% (inactive)
COc1ccccc1N1CCN(S(=O)(=O)c2ccc(-c3ccno3)cc2OC)CC1 | 82% (inactive)
Cc1ccc(C)c(Cn2c(=O)n(-c3ccc(Cl)cc3)c(=O)c3c(C)c(C)sc32)c1 | 73% (inactive)
Cc1ccc(NC(=O)N2CCN(c3cc(-c4noc(C)n4)ccc3C)CC2)c(C)c1 | 72% (inactive)
CCCn1c2ccccc2c2cnn(CC(=O)N3CCC(C)CC3)c(=O)c21 | 67% (inactive)
Cc1nonc1C(=O)NCC(=O)O | 91% (inactive)
CCn1nc(CC(=O)Nc2nnc(CC(=O)N3CCCC3)s2)c2ccccc2c1=O | 95% (inactive)
CCc1nc2sc3c(N4CCCCC4)ncnc3c2c2c1CCCC2 | 136% (inactive)

SMILES | survival
CC1=C(c2ccc(Cl)cc2)S(=O)(=O)N=C1N1CCC(C(=O)NCCc2ccco2)CC1 | 55% (inactive)
Cc1ccc(CCNC(=O)c2c(C)nn(-c3ccc(F)cc3)c2-n2cccc2)cc1 | 60% (inactive)
CCCOc1ccc(C2c3c(-c4ccccc4O)n[nH]c3C(=O)N2Cc2cccnc2)cc1 (centres undefined) | 3% (active)
CCOc1ccc(CNC(=O)C2CCN(S(=O)(=O)N3CCC(C)CC3)CC2)cc1OC | 84% (inactive)
CCCCN(CCCNC(=O)c1cc(Nc2ccc(OC)c(OC)c2)nc2ccccc12)Cc1ccccc1 | 79% (inactive)
Cc1ccc(-n2ncc3c(NCc4ccccc4)ncnc32)cc1Cl | -6% (active)
COc1cccc(-c2cc(C(=O)N3CCN(c4ccccc4OC)CC3)no2)c1 | -9% (active)
CCn1c(=O)c2cc(C(=O)N(CCN(C)C)Cc3ccccc3)sc2c2ccccc21 | 75% (inactive)
CCc1ccccc1NC(=O)[C@@H](c1ccccc1)N1Cc2ccccc2C1=O | 22% (inactive)
CC1CCCCN1C(=O)CSc1n[nH]c(-c2ccccc2Cl)n1 (centres undefined) | 72% (inactive)
COc1ccc(CCNC(=O)CCc2c(C)nc3c(-c4ccc(F)cc4)c(C)nn3c2C)cc1OC | 137% (inactive)
COc1ccccc1NC(=O)CSc1ncc2c(n1)-c1cc(Cl)ccc1N(C)S2(=O)=O | 73% (inactive)
COc1ccc(OCCn2cnc3ccccc32)cc1 | 107% (inactive)
CCc1ccc(N2C(=O)CSC23C(=O)N(Cc2ccc(C)cc2)c2ccccc23)cc1 (centres undefined) | 66% (inactive)
CCN(C(=O)c1cc2c(=O)n(CC)c3ccccc3c2s1)c1cccc(C(F)(F)F)c1 | 89% (inactive)
COc1ccc(C(=O)N2c3ccccc3C(C)(c3ccc(Cl)cc3)CC2(C)C)cc1 (centres undefined) | 6% (active)
COc1cccc(NC(=O)CSC2=Nc3ccccc3N=C(c3ccc(F)cc3)C2)c1 | 69% (inactive)
COc1cc2c(cc1OC)n(CC(=O)c1cccc(Cl)c1)c(=O)n1nc(CCn3nc(C)cc3C)nc21 | 74% (inactive)
COc1ccc(Cl)cc1NC(=O)C1CCN(c2ncnc3c2nc2n3CCCCC2)CC1 | 82% (inactive)
Cn1cnc(S(=O)(=O)N2CCCC(C(=O)Nc3ccc(OC(F)(F)F)cc3)C2)c1 (centres undefined) | 19% (inactive)
COc1cc(CNCCSc2nnnn2C)ccc1OCc1ccc(Cl)cc1Cl | 0% (active)
CCn1c(SC)nnc1C1CCCN(C(=O)Cc2cccnc2)C1 (centres undefined) | 89% (inactive)
O=S(=O)(c1ccccc1)c1nc(-c2ccc(Cl)cc2Cl)oc1N1CCCCC1 | 57% (inactive)
CC(C)CCNC(=O)c1cc2cc(S(=O)(=O)N3CCCCC3)ccc2n1C | 74% (inactive)

SMILES | survival
CC(C)c1ccc(NS(=O)(=O)c2ccc3nc(-c4ccccc4)[nH]c3c2)cc1 | 63% (inactive)
Cc1ccc(-c2cnc(NCc3c(F)cccc3Cl)n2C)cc1 | -12% (active)
CC(C)OCCCn1c(=O)c2ccccc2n2c(-c3ccccc3F)nnc12 | 88% (inactive)
CC(=O)Nc1ccc(NC(=O)C(Cc2ccccc2)N2Cc3ccccc3C2=O)cc1 (centres undefined) | 72% (inactive)
Cc1ccc(C)c(N(C)C(=O)c2cc3c(s2)-c2ccccc2OC3)c1 | -2% (active)
CCC1CCCCN1CCCNC(=O)c1ccc2c(c1)sc1nc(-c3ccc(F)cc3)cn12 (centres undefined) | 6% (active)
COc1ccc(-c2c3c(=O)n(C)c(=O)n(C)c3c3c(-c4ccccc4)nc4ccccc4n23)cc1 | 64% (inactive)
COc1ccc(CNC(=O)c2cnc3cc(C)ccn3c2=O)cc1 | 85% (inactive)
Cc1ccccc1-c1nc(CN2CCCC(C(=O)NCc3ccc(Cl)cc3)C2)c(C)o1 (centres undefined) | 68% (inactive)
Cc1cc(SCC(=O)Nc2nsc(-c3ccc(C(C)(C)C)cc3)n2)nc2ccccc12 | 7% (active)
Cc1cc(S(=O)(=O)Nc2ccc3oc4c(c3c2)CCCC4)ccc1Cl | 46% (inactive)
Cc1cccc(Cn2nnc3c(=O)[nH]c(C4CCN(C(=O)c5ccc(F)cc5)CC4)nc32)c1 | 29% (inactive)
CCOc1cc(-c2nc(-c3ccc(-c4ccccc4)nc3OCC)no2)cc(OCC)c1OCC | 60% (inactive)
Cc1ccc(-c2nc(CS(=O)CC(=O)N3CCN(c4cccc(Cl)c4)CC3)c(C)o2)cc1 (centres undefined) | 5% (active)
O=C1c2ccccc2-c2onc3c(Br)cc(NC4CCCCC4)c1c23 | 86% (inactive)
COCCNC(=O)Nc1ccc2c(c1)nc(C)n2C | 87% (inactive)
COc1ccc(Br)cc1S(=O)(=O)Nc1cc(-c2cn3ccccc3n2)ccc1C | 63% (inactive)
CC1(C)NC(=O)N(CC(O)CN2C(=O)NC(C)(C)C2=O)C1=O | 117% (inactive)
O=S(=O)(c1cccc(Cl)c1)c1nnn2c1nc(NCc1ccc3c(c1)OCO3)c1sccc12 | 80% (inactive)
Cc1ccccc1NC(=O)c1c(NC(=O)C(C)Oc2cccc(Cl)c2)sc2c1CCCC2 (centres undefined) | 61% (inactive)
COc1ccccc1C(=O)NC(=O)Nc1ccc(-c2cc(C(F)(F)F)nn2-c2ccccc2)cc1 | 5% (active)
CC(=O)c1ccc(N2CCN(S(=O)(=O)c3ccc(-c4cc(C)no4)s3)CC2)cc1 | -6% (active)
